RAD54 branch – blocks human RAD54 Holliday junction branch migration | AID 602329 | FAM/BHQ fluorescence | 360,000 tested, 0.14% active | Q92698 | inhibition, % at 10.4 µM;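 active means mean normalized replicate activity at least 40 and at least half of replicates scoring 40 or more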;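 further: inhibitors cause a drop in the FAM fluorescence signal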
MLL AF4-AF9 inh – blocks AF4 peptide binding to human AF9 | P42568 | AlphaScreen, biotin-AF4 peptide binding to FLAG-AF9 | inhibition, % at 10 µM | 350,000 tested, 0.47% active;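 active means every replicate reaching a set inhibition limit, whatever the replicate mean, cut at about 25% in these data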
Target sequence (P42568 whole entry, looked up): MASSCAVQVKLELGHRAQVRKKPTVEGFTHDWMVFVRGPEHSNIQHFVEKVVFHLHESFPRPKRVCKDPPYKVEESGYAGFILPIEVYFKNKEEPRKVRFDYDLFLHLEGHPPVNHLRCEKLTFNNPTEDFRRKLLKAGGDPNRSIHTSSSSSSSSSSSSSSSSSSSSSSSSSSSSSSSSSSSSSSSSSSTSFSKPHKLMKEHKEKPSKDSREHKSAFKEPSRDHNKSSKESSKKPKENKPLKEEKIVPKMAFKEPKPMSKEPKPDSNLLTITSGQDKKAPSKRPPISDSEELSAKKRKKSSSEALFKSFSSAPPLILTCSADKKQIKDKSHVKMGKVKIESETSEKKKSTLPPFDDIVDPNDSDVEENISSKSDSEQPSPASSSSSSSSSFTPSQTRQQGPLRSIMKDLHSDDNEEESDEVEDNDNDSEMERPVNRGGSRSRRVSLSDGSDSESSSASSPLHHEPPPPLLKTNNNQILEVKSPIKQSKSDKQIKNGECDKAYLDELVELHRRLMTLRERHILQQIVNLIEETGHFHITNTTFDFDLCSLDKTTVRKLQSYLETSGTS
N-glyco inh – blocks N-linked glycosylation in D54 reporter cells; D54 ERlucT glycosylation luciferase reporter, 24 h; percent of 100 nM tunicamycin response; reporter increase, % at 12.5 µM; 360,000 tested, 0.23% active; AID 588692;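 active means mean luciferase reporter signal, scaled so untreated is 0 and the glycosylation-blocking control 100, at or above a set limit in every replicate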;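 further: luciferase carries N-glycosylation sites so blocking glycosylation raises the light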
Casp6 inh – blocks human caspase-6 cleavage activity | P55212 | purified caspase-6, Z-VEID-R110 cleavage fluorescence | inhibition, % at 12.5 µM | 350,000 tested, 0.53% active;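 active means mean inhibition across replicates at least about 35%, with every replicate also reaching that limit, limit read from the data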
RAD52 anneal inh – blocks human RAD52 DNA annealing; recombinant RAD52 DNA annealing, FRET fluorescence; 360,000 tested, 0.46% active; AID 651710; P43351; inhibition, % at 18.7 µM;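 active means every replicate showing at least 50% inhibition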
Hits are given with their value; 0 = inactive; - = not tested or not shown; ! = a repeat was not active. Rows were chosen to be rich in hits. Some 1.2% of all compounds tested hit in one or more screens of this group.

SMILES	RAD54 branch	MLL AF4-AF9 inh	N-glyco inh	Casp6 inh	RAD52 anneal inh
Oc1c(CNc2ccccc2)cc(COCc2ccccc2)c2cccnc12	0	68	0	0	0
C[C@@H]1CN([C@@H](C)CO)C(=O)Cc2cc(NC(=O)c3ccncc3)ccc2O[C@@H]1CN(C)C	0	0	-	0	0
Cc1noc(C)c1S(=O)(=O)Nc1ccc2c(c1)CC(=O)N([C@H](C)CO)C[C@H](C)[C@@H](CN(C)Cc1ccccc1)O2	0	0	-	0	0
O=C(O)c1ccc(N=Nc2c(O)[nH]c3cc(Cl)ccc23)cc1	-	0	0	38	0
COc1ccc(/C=C2\SC(=S)NC2=O)cc1OS(=O)(=O)c1ccc(NC(C)=O)cc1	-	0	0	40	0
CC(C)C#Cc1ccc2c(c1)O[C@@H](CN(C)C(=O)c1cccc(F)c1)[C@@H](C)CN([C@H](C)CO)S2(=O)=O	0	0	-	0	0
O=C(Nc1ccc2c(c1)OCO2)N1C[C@@H]2N[C@H](C1)C2c1ccc(C=Cc2ccccc2)cc1 (some centres undefined)	-	56!	-	0	79
Fc1cccc(CN2C[C@@H]3N[C@H](C2)C3c2ccc(-c3cncnc3)cc2)c1 (some centres undefined)	-	0	-	0	0
CCCNC(=O)N1C[C@H](C)[C@H](OC)CN(C)C(=O)c2ccc(NC(C)=O)cc2OC[C@H]1C	-	0	-	-	-
O=C(/C=C/c1ccco1)N1CCN(S(=O)(=O)c2ccccc2)CC1	0	0	0	48	0
O=C(C[C@@H]1CC[C@H]2[C@@H](COC[C@H](O)CN2S(=O)(=O)c2ccccc2)O1)NCC1CCCCC1	0	39.4	-	0	53.1
CCC1=NN(C(=O)c2ccccc2Br)C(O)(c2ccc(Br)cc2)C1 (centres undefined)	0	0	0	0	0
CCN1CCN(CCNC(=O)c2ccc(/C=C3\Sc4ccccc4N(Cc4ccccc4F)C3=O)cc2)CC1	-	0	0	0	85
O=C1Nc2c(Cl)cccc2C1=O	0	0	0	37	0
CC(=Cc1ccccc1)C=C1SC(=S)N(CCCC(=O)Nc2ccc(C(=O)O)cc2)C1=O	0	0	0	41	0
COc1cc(NC(=O)c2cccnc2)c(Cl)cc1NC(=O)c1ccc(Cl)cc1	0	0	0	0	0
COc1ccc(S(=O)(=O)Cc2ccc(C(=O)O)o2)cc1	0	0	0	0	0
CCOC(=O)C(C)On1c(-c2ccccc2)nc2ccc([N+](=O)[O-])cc21 (centres undefined)	-	-	0	-	-
CCC(=O)N1CC2(C1)[C@H](c1ccccc1)[C@H](CO)N2CCC(F)(F)F	-	0	-	0	0
COc1ccc2c3c(n(C)c2c1)[C@@H](CO)N(C(=O)CC1CC1)CC31CCN(C(=O)CC2CC2)CC1	-	0	-	0	0
Cc1ccc2nc(N(CCCN(C)C)C(=O)c3ccc4c(c3)CCCC4)sc2c1	0	-	0	-	-
COc1cc(C(=O)NCC(=O)N/N=C/c2cccnc2)cc(OC)c1OC	0	45.1	0	0	0
C[C@@H](NC(=O)C[C@H]1CC[C@@H]2[C@H](COC[C@@H](O)CN2C(=O)Nc2cccc(F)c2)O1)c1ccccc1	0	0	-	0	0
CN1CCN(c2ccccc2NC(=O)c2ccc(N3CCCCC3)c([N+](=O)[O-])c2)CC1	0	27	0	0	0
CC(C)N=C(N)N=C(N)Nc1ccc(Cl)cc1	0	0	0	0	0
C[C@@H]1CN([C@H](C)CO)C(=O)c2cc(NC(=O)c3ccncc3)ccc2O[C@@H](C)CCCCO[C@H]1CN(C)C(=O)Nc1ccc2c(c1)OCO2	0	0	-	0	0
COc1cc(NC(=O)c2cccnc2)c(Cl)cc1NC(=O)c1ccccc1	0	0	0	64	0
CCCC(=O)N1CC2(CCN(C(=O)NC(C)C)CC2)c2c([nH]c3cc(OC)ccc23)[C@@H]1CO	-	0	-	-	0
CN(C)c1ccc(C(C(=O)NCC2CCCO2)N(C(=O)c2snc(C(N)=O)c2N)c2ccc3c(c2)OCO3)cc1 (centres undefined)	0	0	0	0	0
Cc1ccc(S(=O)(=O)NC[C@H]2CC[C@H]3[C@H](CN3Cc3cc(F)ccc3F)O2)cc1	-	0	-	0	61

High-throughput results (PubChem BioAssay)
